This is an account of results in PubChem BioAssay (NCATS).

“And” between values parts separate entries of the source, which are not always exact repeats. Equal entries are not always repeated. Inconclusive results are not listed. The source made the active and inactive calls. The call rests on the fitted dose curve; in most records, active means well fitted activation curve with a large enough effect in the signal ratio; inconclusive means small, poorly fitted or top-dose-only effect, or a change in a side signal; inactive means flat fitted curve, though single readings scatter; the % refers to the signal ratio.

The nature of this assay: qHTS assay for small molecule activators of the nuclear factor-kappa B (NF-kB) signaling pathway (AID 651749). Further: series mostly up to about 77 µM; % of control where 0% means no effect. Conditions: NF-kB-bla ME-180 cells, beta-lactamase FRET ratio, 16 h; stronger effect = higher value. From the text: National Center for Advancing Translational Sciences [NCATS] NIH Chemical Genomics Center [NCGC] U.S. Environmental Protection Agency [EPA] National Institutes of Environmental Health Sciences [NIEHS] National Toxicology Program [NTP] Assay Overview: Transcription factors and their stimulated target gene expression play pivotal roles across many cellular processes including responses to environmental stimuli. Proper regulation of associated pathways is critical to maintain cell health and function. Constitutive activation of transcription factor pathways has been implicated in tumors as it may block cellular functions such as apoptosis and lead to invasion and metastasis. One important transcription factor that stimulates gene expression in response to cytokines, UV radiation, and other stimuli is nuclear factor-kappa B (NF-kB). To measure activation of the NF-kB pathway, the NF-kB-bla ME-180 cell line stably expressed beta-lactamase reporter gene under the regulation of a NF-kB response element was obtained from Invitrogen. This assay allows measurement of the NF-kB pathway activity induced by compounds in a ME-180 cell line. This system quantitates NF-kB activity using a FRET-based assay system where beta-lactamase expression disrupts FRET, allowing for fluorescent measurement of activity.
Assay Protocol Summary: For toxicology screening, 2,000 cells in 5 uL/well were dispensed into black, clear-bottom 1536-well plates using a Multidrop Combi (Thermo Scientific) dispenser. Following transfer of 23 nL compound or DMSO vehicle by a pin tool, the plates were incubated 16 hr at 37C and 5% CO2.
A general note: In qHTS, concentration-response curves come from the screen itself.
As to `CO[C@@H]1[C@H](OC(=O)/C=C/C=C/C=C/C=C/C(=O)O)CC[C@]2(CO2)[C@H]1[C@@]1(C)O[C@@H]1CC=C(C)C`, the activation was -0.892% (inactive). Next, `CO/N=C(/C(=O)N[C@@H]1C(=O)N2C(C(=O)O)=C(COC(N)=O)CS[C@H]12)c1ccco1`: -0.141% (inactive).

Take `OCC(O)CO`: the activation was 0.141% (inactive) and 0.577% (inactive). As for `CCCCC`, the activation was -0.668% (inactive). Next, `C=C(C)C1CC=C(C)CC1` (stereo not given): -0.265% (inactive) and 0.532% (inactive); `NCCN`: -0.458% (inactive); `CC(C)(C)CC(C)(C)c1ccc(OCCO)cc1`: 0.716% (inactive). Next, `O=P(O)(O)O`: -0.144% (inactive). Next, `Nc1ncnc2c1ncn2[C@H]1CC[C@@H](CO)O1`: -1.92% (inactive). With `C=C1C(CCl)(CCl)C2(Cl)C(Cl)C(Cl)C1(Cl)C2(Cl)Cl` (stereo not given), the activation is 0.534% (inactive). Next, `Oc1ccc(/C=C/c2cc(O)cc(O)c2)cc1`: 5.67% (inactive).

For `C[C@H](CCC(=O)O)[C@H]1CC[C@H]2[C@@H]3[C@H](O)C[C@@H]4C[C@H](O)CC[C@]4(C)[C@H]3C[C@H](O)[C@]12C`, the activation was -0.745% (inactive). Next, `O=c1n(CC2CO2)c(=O)n(CC2CO2)c(=O)n1CC1CO1` (stereo not given): -0.976% (inactive) and -0.874% (inactive); `C=CC(C)(O)CC/C=C(\C)CCC=C(C)C` (stereo not given): 0.695% (inactive); `C[C@H](CCC(=O)O)[C@H]1CC[C@H]2[C@@H]3CC[C@@H]4C[C@H](O)CC[C@]4(C)[C@H]3C[C@H](O)[C@]12C`: 0.346% (inactive). With `Oc1cccc(O)c1O` the figure was 2.45% (inactive); with `C[C@H]1O[C@@H](O[C@H]2[C@@H](O)C[C@H](O[C@H]3[C@@H](O)C[C@H](O[C@H]4CC[C@@]5(C)[C@H](CC[C@@H]6[C@@H]5C[C@@H](O)[C@]5(C)[C@@H](C7=CC(=O)OC7)CC[C@]65O)C4)O[C@@H]3C)O[C@@H]2C)C[C@H](O)[C@@H]1O`, -3.56% (inactive) and -2.4% (inactive). Turning to `CC1=CCC2CC1C2(C)C` (stereo not given), the activation is -0.174% (inactive).

Take `NCCO/C=C/[C@H](N)C(=O)O`: the activation was -5.26% (inactive).

Consider `C[Si](C)(C)O[Si](C)(C)C`, for which the activation was -1.12% (inactive).

On to `CCCCCCCCCCCCCCCCCC(=O)OC[C@@H](O)[C@H]1OC[C@H](O)[C@H]1O`, for which the activation was -0.074% (inactive). With `OC[C@H]1O[C@@](CO)(O[C@H]2O[C@H](CO)[C@@H](O)[C@H](O)[C@H]2O)[C@@H](O)[C@@H]1O` the figure was -1.26% (inactive); with `OCc1ccccc1`, 0.143% (inactive); with `Cc1ncc[nH]1`, 0.166% (inactive).

Turning to `ClC(Cl)Cl`, the activation was -1.06% (inactive). Next, `CC(C)[C@@H]1CC[C@@H](C)C[C@H]1O`: 0.809% (inactive); `CC1=CC(=O)NS(=O)(=O)O1`: -0.0661% (inactive) and 0.935% (inactive).

On to `CCOC(C)OCC`, for which the activation was 0.0884% (inactive). With `OCCOCCOCCO` the figure was -1.02% (inactive) and -0.204% (inactive); with `NC(N)=O`, 1.05% (inactive). Next, `CO`: -0.694% (inactive); `Nc1ccc(N=Nc2ccccc2)c(N)n1`: -0.825% (inactive); `CN(CCO)CC(O)Cn1cnc2c1c(=O)n(C)c(=O)n2C` (stereo not given) (tested in a mixture with another compound): 1.88% (inactive). Take `c1ccc2ccccc2c1`: the activation was 0.258% (inactive) and -0.756% (inactive).

Take `OCl`: the activation was -0.921% (inactive). As to `COC(=O)c1ccccc1O`, the activation was -1.33% (inactive) and 1.01% (inactive). Next, `[O-][N+](=Nc1ccccc1)c1ccccc1`: 0.0708% (inactive); `CC(C)O`: -0.863% (inactive); `CCCCC(CC)COS(=O)(=O)O` (stereo not given): -1.03% (inactive). Regarding `Nc1nccs1`, the activation was 0.221% (inactive).
